Test results taken from the supplement of paper PMC6555819.

Tests used:
Assay in all cases: PBM binding z-score (relative to random genomic background probes); higher = stronger binding; sequences stand for … in GC…GCGATTGACAGCGTAGAATGAAGG
[1] = tested on: FXR:RXRa (NR concentration 270 nM, RXRa partner concentration 90 nM)
How it was run: (§1)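 Ligand-free nuclear receptor dimers were applied to custom Agilent 4×180K protein-binding microarrays whose double-stranded probes carried direct-repeat seeds, single-nucleotide variants, half-site ablations and random human genomic background sequences in 34-nt variable regions. Incubation lasted 1 h. Binding z-scores were computed against the random background probes from regression-normalized fluorescence.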

[2] = tested on: LXRa:RXRa (NR concentration 270 nM, RXRa partner concentration 90 nM)
How it was run: as §1

[3] = tested on: LXRa homodimer (NR concentration 270 nM)
How it was run: as §1

[4] = tested on: LXRb:RXRa (NR concentration 270 nM, RXRa partner concentration 90 nM)
How it was run: as §1

[5] = tested on: LXRb homodimer (NR concentration 270 nM)
How it was run: as §1

[6] = tested on: PPARa:RXRa (NR concentration 270 nM, RXRa partner concentration 90 nM)
How it was run: as §1

[7] = tested on: PPARg:RXRa (NR concentration 180 nM, RXRa partner concentration 90 nM)
How it was run: as §1

[8] = tested on: PPARg:RXRa 270nM:90nM, anti-RXR (NR concentration 270 nM, RXRa partner concentration 90 nM)
How it was run: as §1

[9] = tested on: PPARg:RXRa 30nM:10nM, anti-RXR (NR concentration 30 nM, RXRa partner concentration 10 nM)
How it was run: as §1

[10] = tested on: PPARg:RXRa 90nM:30nM, anti-RXR (NR concentration 90 nM, RXRa partner concentration 30 nM)
How it was run: as §1

[11] = tested on: PPARg:RXRa DBDmut IVT, anti-RXR (DBD mutation: RXRa K156A/R161A, NR concentration 270 nM, RXRa partner concentration 90 nM)
How it was run: as §1

[12] = tested on: PPARg:RXRa IVT, anti-PPARg (NR concentration 270 nM, RXRa partner concentration 90 nM)
How it was run: as §1

[13] = tested on: PPARg DBDmut:RXRa IVT, anti-PPARg (DBD mutation: PPARg1 K132A/R137A, NR concentration 270 nM, RXRa partner concentration 90 nM)
How it was run: as §1

[14] = tested on: PPARg DBDmut IVT, anti-PPARg (DBD mutation: PPARg1 K132A/R137A, NR concentration 270 nM)
How it was run: as §1

[15] = tested on: PPARg homodimer (NR concentration 180 nM)
How it was run: as §1

[16] = tested on: PXR:RXRa (NR concentration 270 nM, RXRa partner concentration 90 nM)
How it was run: as §1

[17] = tested on: PXR homodimer (NR concentration 270 nM)
How it was run: as §1

[18] = tested on: RARa:RXR (NR concentration 270 nM, RXRa partner concentration 90 nM)
How it was run: as §1

[19] = tested on: RARa homodimer (NR concentration 270 nM)
How it was run: as §1

[20] = tested on: RARb:RXRa (NR concentration 270 nM, RXRa partner concentration 90 nM)
How it was run: as §1

AGAACGAGGGCAATCAGTTGATAGCACGGGTGGC
PBM binding z-score [1]: 0.397 | PBM binding z-score [2]: 0.342 | PBM binding z-score [3]: -0.0973 | PBM binding z-score [4]: 0.0776 | PBM binding z-score [5]: 0.0962 | PBM binding z-score [6]: 1.68 | PBM binding z-score [7]: 1.44 | PBM binding z-score [8]: 1.15 | PBM binding z-score [9]: 0.168 | PBM binding z-score [10]: 0.658 | PBM binding z-score [11]: 3.4 | PBM binding z-score [12]: 3.01 | PBM binding z-score [13]: 0.487 | PBM binding z-score [14]: -0.148 | PBM binding z-score [15]: -0.207 | PBM binding z-score [16]: 1.03 | PBM binding z-score [17]: 1.55 | PBM binding z-score [18]: 0.384 | PBM binding z-score [19]: -0.0136 | PBM binding z-score [20]: 2.09

TCAGACCGGTGAAGGTAACTCAGGTACGCAGTCG
PBM binding z-score [1]: 0.557 | PBM binding z-score [2]: 1.33 | PBM binding z-score [3]: -0.308 | PBM binding z-score [4]: 0.535 | PBM binding z-score [5]: -0.714 | PBM binding z-score [6]: 0.614 | PBM binding z-score [7]: 0.21 | PBM binding z-score [8]: 1.47 | PBM binding z-score [9]: 3.08 | PBM binding z-score [10]: 2.23 | PBM binding z-score [11]: 1.9 | PBM binding z-score [12]: 0.032 | PBM binding z-score [13]: -0.824 | PBM binding z-score [14]: -0.847 | PBM binding z-score [15]: -0.31 | PBM binding z-score [16]: 0.238 | PBM binding z-score [17]: -0.147 | PBM binding z-score [18]: 0.303 | PBM binding z-score [19]: -0.254 | PBM binding z-score [20]: 0.335

CGAACTAGCTCATTGACAGGACAGTGAATAGTAA
PBM binding z-score [1]: -0.457 | PBM binding z-score [2]: -0.373 | PBM binding z-score [3]: 0.0523 | PBM binding z-score [4]: -0.29 | PBM binding z-score [5]: -0.335 | PBM binding z-score [6]: -0.257 | PBM binding z-score [7]: 0.0799 | PBM binding z-score [8]: -0.461 | PBM binding z-score [9]: -0.245 | PBM binding z-score [10]: -0.396 | PBM binding z-score [11]: -0.0116 | PBM binding z-score [12]: -0.052 | PBM binding z-score [13]: 0.48 | PBM binding z-score [14]: 0.24 | PBM binding z-score [15]: -0.35 | PBM binding z-score [16]: -0.133 | PBM binding z-score [17]: 0.129 | PBM binding z-score [18]: 0.164 | PBM binding z-score [19]: 0.183 | PBM binding z-score [20]: -0.386

ATCTCCAGGTAAAGTTCAGTGAAAGATCGATAGA
PBM binding z-score [1]: 1.54 | PBM binding z-score [2]: 2.1 | PBM binding z-score [3]: 1.98 | PBM binding z-score [4]: 1.55 | PBM binding z-score [5]: 1.25 | PBM binding z-score [6]: 2.02 | PBM binding z-score [7]: 1.2 | PBM binding z-score [8]: 2.62 | PBM binding z-score [9]: 1 | PBM binding z-score [10]: 1.91 | PBM binding z-score [11]: 0.492 | PBM binding z-score [12]: 0.889 | PBM binding z-score [13]: 1.11 | PBM binding z-score [14]: 0.586 | PBM binding z-score [15]: 1.7 | PBM binding z-score [16]: 2.32 | PBM binding z-score [17]: 2.13 | PBM binding z-score [18]: 1.81 | PBM binding z-score [19]: 1.45 | PBM binding z-score [20]: 2.78

CAAACTAGGACACAGAGGTCAAAGTCCGTGCGTA
PBM binding z-score [1]: 5.53 | PBM binding z-score [2]: 5.78 | PBM binding z-score [3]: 6.08 | PBM binding z-score [4]: 5.13 | PBM binding z-score [5]: 1.79 | PBM binding z-score [6]: 5.73 | PBM binding z-score [7]: 6.63 | PBM binding z-score [8]: 5.99 | PBM binding z-score [9]: 3.64 | PBM binding z-score [10]: 5.73 | PBM binding z-score [11]: 6.49 | PBM binding z-score [12]: 6.69 | PBM binding z-score [13]: 3.32 | PBM binding z-score [14]: 2.78 | PBM binding z-score [15]: 5.68 | PBM binding z-score [16]: 6.16 | PBM binding z-score [17]: 7.13 | PBM binding z-score [18]: 6.38 | PBM binding z-score [19]: 1.48 | PBM binding z-score [20]: 4.28

ACAGACAGGTGACTGAAGGTAACTCAGCTGGACG
PBM binding z-score [1]: 0.0674 | PBM binding z-score [2]: 0.59 | PBM binding z-score [3]: -0.72 | PBM binding z-score [4]: -0.364 | PBM binding z-score [5]: -1.02 | PBM binding z-score [6]: 0.299 | PBM binding z-score [7]: 0.781 | PBM binding z-score [8]: 0.364 | PBM binding z-score [9]: -0.0254 | PBM binding z-score [10]: 0.262 | PBM binding z-score [11]: 0.539 | PBM binding z-score [12]: 0.434 | PBM binding z-score [13]: 0.745 | PBM binding z-score [14]: -0.576 | PBM binding z-score [15]: -0.875 | PBM binding z-score [16]: -0.321 | PBM binding z-score [17]: -0.503 | PBM binding z-score [18]: 0.0913 | PBM binding z-score [19]: -0.597 | PBM binding z-score [20]: 0.563

CCTAGCAGTCCAGGGTCACTCAAGCATTTCGCTT
PBM binding z-score [1]: 1.93 | PBM binding z-score [2]: 1.87 | PBM binding z-score [3]: -0.123 | PBM binding z-score [4]: 2.26 | PBM binding z-score [5]: -0.47 | PBM binding z-score [6]: 3.08 | PBM binding z-score [7]: 0.115 | PBM binding z-score [8]: 1.17 | PBM binding z-score [9]: -0.788 | PBM binding z-score [10]: 0.355 | PBM binding z-score [11]: -0.136 | PBM binding z-score [12]: 0.647 | PBM binding z-score [13]: -1.3 | PBM binding z-score [14]: -1.13 | PBM binding z-score [15]: 1.01 | PBM binding z-score [16]: 2.58 | PBM binding z-score [17]: 2.51e-05 | PBM binding z-score [18]: 3.02 | PBM binding z-score [19]: -0.3 | PBM binding z-score [20]: 2.33
